# DT40 TDP1 CPT – growth inhibition of DT40 Tdp1-/-;hTDP1 cells with camptothecin (screen for TDP1 inhibitors). chicken DT40 Tdp1-/-;hTDP1 cells + 20 nM CPT, ATP luminescence, 48 h. Potency, µM (series often up to 46.2 µM), usual class: inhibitors. 420,000 compounds, 12% hits; note: nearly all actives have a fitted effect of over 55% in size
#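 Chicken DT40 Tdp1-/- cells stably complemented with human TDP1 were seeded at 400 cells/well in medium containing 20 nM camptothecin, exposed to pin-transferred compounds, and grown at 37 °C for at least 48 hr. Viability was read as ATP luminescence.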
# HT1080-NT tox – kills 2HG-producing HT-1080-NT fibrosarcoma cells; HT-1080-NT fibrosarcoma viability, CellTiter-Glo ATP luminescence, 48 h; Potency, µM (doses to about 46.1 µM), hits mostly cytotoxic; 360,000 compounds, 1.6% hits;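 note: NT is the 2HG producing partner of a matched IDH1 knockdown line; nearly all actives have a fitted effect of over 55% in size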
#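 Viability of the 2HG-overproducing fibrosarcoma line after 48 hours of compound exposure at 37 degrees C was determined by luminescence with CellTiter-Glo, and concentration-effect curves were then fitted and categorized.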
# HT1080 IDH1KD tx – kills HT-1080 cells with IDH1 knockdown; HT-1080 IDH1 knockdown viability, ATP luminescence, 48 h; Potency, µM (titrated, usually from 46.1 µM), usual class: cytotoxic; 360,000 compounds, 2% hits
#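 Assay cells: HT-1080 with IDH1 knockdown, 750 per well, RPMI/5% FBS. Exposure: 48 h at 37 °C following 2 h pre-incubation. Read: CellTiter-Glo luminescence; fitted concentration-response, curve class assigned.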
# DT40 TDP1 no CPT – qHTS for Inhibitors of human tyrosyl-DNA phosphodiesterase 1 (TDP1): qHTS in cells in absence of CPT; DT40 Tdp1-/- hTDP1 cells, no CPT, ATP luminescence, 48 h; Potency, µM (titrated, usually from 46.2 µM), most hits filed as inhibitors; 420,000 compounds, 15% hits; note: nearly all actives have a fitted effect of over 55% in size
#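 Camptothecin absent (DMSO only). Human TDP1-complemented DT40 knockout cells, 400 cells/well, 37 °C for minimum 48 hr; ATP measured via CellTiter-Glo, 30 min dark incubation, luminescence.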
# IL-1B inflam inh – blocks inflammasome-driven IL-1 beta release. activity change, % at 57.5 µM. 360,000 compounds, 4.7% hits. THP-1 LPS/ATP IL-1B secretion, AlphaLISA, 16 h; active compounds read low; in the data active = activity change below about -50%; inconclusive = mostly about -30% to -49%
#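 THP-1 cells pretreated 1 hr with compounds (up to 57.5 uM final), then stimulated with LPS (250 ng/mL final) plus ATP (1.25 mM final); secreted IL-1B measured by AlphaLISA after 16 hr, decreased signal indicating inhibition.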
# Numbers stand for hits; . = inactive; ? = inconclusive; / = no result shown. Most compounds without a hit are left out; they make up all but 19% or so of the library. Unless noted, calls come from the whole dose curve; as a rule, active = well fitted curve in the direction sought with a large enough effect; inconclusive = small, poorly fitted or top-dose-only effect, or another doubt; inactive = no such curve, though single readings can be large; an effect the other way counts as inactive or inconclusive.
SMILES,DT40 TDP1 CPT,HT1080-NT tox,HT1080 IDH1KD tx,DT40 TDP1 no CPT,IL-1B inflam inh
CCn1c(/C=C/c2cccc([N+](=O)[O-])c2)nc2ccccc2c1=O,?,.,.,?,.
CC(C)(C)c1ccc(/C=C/C(=O)Nc2ccncc2)cc1,10.3µM,?,?,7.31µM,?
COc1cccc(C(=O)C(C#N)=C(SC)SC)c1,2.6µM,.,.,2.3µM,.
O=c1c2ccccc2oc2c1oc1ccccc12,?,.,.,?,.
CCC(CC)COC(=O)C1=C(C)NC(=O)NC1c1cccc([N+](=O)[O-])c1 (stereo not given),?,.,.,?,.
O=C(c1ccc(CSc2nc3ccncc3n2Cc2cccc(F)c2)cc1)N1CCCCCC1,?,/,/,16.4µM,/
Cc1ccc(-c2cn3c(n2)sc2cc(C(=O)NCCCN4CCCCC4)ccc23)cc1,1.3µM,/,/,1.3µM,/
COc1ccc(-c2noc(-c3cc(C(C)C)[nH]n3)n2)cc1,20.6µM,/,/,18.4µM,/
Cc1ccc(S(=O)(=O)N2CCN(C(=O)c3ccccc3OCc3c(C)noc3C)CC2)cc1,18µM,.,.,?,.
O=C(Nc1nnc([C@H]2C[C@H](O)[C@@H](CO)O2)s1)Nc1cccc(Cl)c1Cl,.,.,.,.,?
NC1=C(Cl)C(=O)c2ccc(S(N)(=O)=O)cc2C1=O,0.41µM,8.2µM,6.5µM,0.46µM,-98
O=C(NCCc1ccccc1)c1ccc(CSc2nc3ccncc3n2Cc2cccc(F)c2)cc1,13µM,/,/,12µM,/
Cc1ccc2[nH]c(=O)c(CN(CCO)Cc3nnnn3Cc3ccco3)cc2c1,.,/,/,?,/
C#CCOc1ccc(C2C3=C(CCCC3=O)N(CC(=O)O)C3=C2C(=O)CCC3)cc1Br,.,.,.,.,.
O=C(NCCCN1CCCCC1)c1ccc2c(c1)sc1nc(-c3ccc(F)cc3)cn12,4.11µM,/,/,2.31µM,/
O=C(N/N=C1\CC(c2ccccc2)Oc2ccccc21)c1cccnc1 (stereo not given),?,?,11.6µM,20.6µM,.
CCC(=O)N(CCC(c1ccco1)C(C)C)Cc1ccccc1 (stereo not given),?,.,.,?,.
COc1cc(CNCCSc2nnnn2C)cc(Br)c1OCc1ccccc1,?,.,.,?,.
Cc1nc2ccccn2c1C(=O)NN=C1C2CC3CC(C2)CC1C3,.,.,.,.,.
CCOC(=O)C1=CCN(S(=O)(=O)c2ccccc2F)C1c1cccc(F)c1 (stereo not given),?,.,.,?,.
COc1ccc(NC(=O)Cn2c(=O)n(CCCCCC(=O)NCc3ccc4c(c3)OCO4)c(=O)c3sccc32)cc1Cl,.,/,/,.,/
CCCSc1nnc(NC(=O)Nc2ccccc2)s1,?,.,.,16.4µM,.
CC1(C)CC(C(=O)N2CCOc3ccc(CN4CCC(Oc5cccnc5)CC4)cc3C2)CCO1 (stereo not given),?,/,/,.,/
CCOC(=O)c1cc(CC)sc1/N=C/c1c(O)ccc2ccccc12,.,.,18.4µM,?,.
COc1ccc2[nH]c(C)c(CCNC(=S)Nc3cc(C)ccc3C)c2c1,8.2µM,.,.,9.2µM,.
SMILES,DT40 TDP1 CPT,HT1080-NT tox,HT1080 IDH1KD tx,DT40 TDP1 no CPT,IL-1B inflam inh
NS(=O)(=O)c1ccc(N/N=C/c2ccccc2C(=O)O)c([N+](=O)[O-])c1,.,.,.,.,.
CC(c1nc2ccccc2[nH]1)n1c(=O)c(-c2ccco2)nc2ccccc21 (stereo not given),13µM,.,.,18µM,?
O=C(NC1CC1)c1cccc(NC(=O)C2CCN(S(=O)(=O)c3ccccc3C(F)(F)F)CC2)c1,?,.,.,26µM,.
CCN(Cc1ccccc1)S(=O)(=O)c1ccc(C(=O)N(CCCN(C)C)c2nc3cc4c(cc3s2)OCCO4)cc1,?,.,?,?,-95
CC(/C=N/NC(=O)c1n[nH]c2c1CCC2)=C\c1ccccc1,1.16µM,0.184µM,0.366µM,1.3µM,.
COCc1c(C(C)C)nc(C(C)C)c(/C=C/[C@@H](O)C[C@@H](O)CC(=O)O)c1-c1ccc(F)cc1,1.2µM,/,/,0.6µM,/
Cc1cc(OCC(=O)N(C)C2CCCCC2)cc(C)c1Cl,?,.,.,21µM,.
Cc1ccc(S(=O)(=O)N2CCCCC2C(=O)N(C)c2ccccc2)cc1 (stereo not given),16µM,.,.,15µM,.
O=S(=O)(NCCc1nnc2ccc(SCc3c(F)cccc3Cl)nn12)c1ccccc1,?,/,/,23.1µM,/
OCCN(CCO)Cc1csc2ccccc12,.,.,.,.,.
CCCCn1nc(C(=O)N[C@@H](CCSC)c2nc3ccccc3[nH]2)c2ccccc2c1=O,26µM,?,?,?,.
Nc1nc(=S)c2[nH]cnc2[nH]1,2.59µM,2.31µM,1.3µM,1.84µM,.
Cc1ccc(S(=O)(=O)NCCOc2nc(N(C)C)nc(N(C)C)n2)cc1,?,.,.,?,.
CSCCC(NS(=O)(=O)/C=C/c1ccccc1)C(=O)O (stereo not given),.,.,.,.,.
C/C(=N\Nc1nc(C(C)(C)C)cs1)c1ccc(O)cc1,.,.,.,18µM,.
COCCN(C(=O)COC(=O)CCCc1c[nH]c2ccccc12)c1c(N)n(Cc2ccccc2)c(=O)[nH]c1=O,.,.,.,.,.
CCOC(=O)C1=C(COC(=O)/C=C/c2ccc(OC)cc2)NC(=O)NC1C (stereo not given),9.2µM,.,?,21µM,.
CCOc1ccccc1C(=O)Nc1cc2c(cc1N1CCCCC1)n(C)c(=O)n2C,15µM,/,/,18µM,/
CC1(C)C(=O)Nc2ccccc2N1C(=O)COc1cccnc1[N+](=O)[O-],.,.,.,.,.
CCCC1CCC(c2ccc(OCC)cc2)=CC1=O (stereo not given),?,.,.,?,.
CN(C)S(=O)(=O)c1ccc(NC(=O)CNc2cc(S(=O)(=O)N3CCCC3)ccc2OCC(F)(F)F)cc1,21µM,.,.,18µM,.
COc1ccccc1N1CCN(c2ncc3c(n2)CCN(Cc2ccccc2C)C3)CC1,.,/,/,.,/
CCOC(=O)Cn1c(=O)oc2cc(S(=O)(=O)NC3CCCCC3)ccc21,?,.,.,?,.
Cc1nn(C)c(C)c1S(=O)(=O)N(CC(=O)NCCCN1CC(C)CC(C)C1)c1ccc(C(C)C)cc1 (stereo not given),.,.,.,.,?
CCOc1ccccc1NC(=O)c1c(NC(=O)COc2ccccc2)sc2c1CCCCC2,2.1µM,/,/,2.1µM,/
Cc1ccc(C(=O)COC(=O)C(C)N2C(=O)C3C4C=CC(C4)C3C2=O)cc1 (stereo not given),.,.,.,.,.
